Bioassay records deposited in PubChem BioAssay by Broad Institute.
Hits are enriched below; roughly 2.8% of the tested compounds scored in any of these assays.
CDK5 p35 inh: inhibitors of human CDK5/p35 kinase. Recombinant CDK5/p35, ADP-Glo luminescence, 60 min. 330,000 tested, 0.01% active. inhibition, % at 10 µM. AID 488839;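 active = highest replicate inhibition of at least 50% and at least 75% of replicates reaching 50%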
PglD DTNB: blocks C. jejuni PglD acetyltransferase activity; inhibition, % at 12.5 µM; purified PglD enzyme, DTNB colorimetric CoA detection; 360,000 tested, 0.098% active; AID 602405; in the data active = inhibition above about 16%, passing the limit was not always enough
PvdQ acylase: P. aeruginosa PvdQ acylase inhibition. inhibition, % at 10 µM. purified PvdQ acylase, fluorescence plate reader. AID 488965. 340,000 tested, 0.063% active; in the data active = inhibition above about 30%, passing the limit was not always enough
FGF22 binding: FGF22 (human) thermal shift binding. recombinant FGF22 thermal shift, SYPRO orange fluorescence; percent of sucrose octasulfate shift, DMSO zero. activity (Tm shift, normalised), % at 9.99 µM. 340,000 tested, 1.5% active. AID 651658;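 active = mean Tm shift, scaled 0 neutral to 100 positive control, at about 1.3% or above, every replicate too, limit read from the data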
Target sequence (Q9HCT0 whole entry, looked up): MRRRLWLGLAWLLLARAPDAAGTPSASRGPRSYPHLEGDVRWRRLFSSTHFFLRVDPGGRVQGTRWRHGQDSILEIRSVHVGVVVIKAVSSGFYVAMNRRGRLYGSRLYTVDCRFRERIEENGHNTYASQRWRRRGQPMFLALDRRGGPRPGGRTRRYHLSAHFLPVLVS
SIRT5 block: inhibitors of human sirtuin-5 desuccinylase; Purified SirT5, succinyl-peptide AMC, trypsin-coupled fluorescence; inhibition, % at 15 µM; 330,000 tested, 1.1% active; Q9NXA8; in the data active = inhibition above about 15%
Target sequence (Q9NXA8 whole entry, looked up): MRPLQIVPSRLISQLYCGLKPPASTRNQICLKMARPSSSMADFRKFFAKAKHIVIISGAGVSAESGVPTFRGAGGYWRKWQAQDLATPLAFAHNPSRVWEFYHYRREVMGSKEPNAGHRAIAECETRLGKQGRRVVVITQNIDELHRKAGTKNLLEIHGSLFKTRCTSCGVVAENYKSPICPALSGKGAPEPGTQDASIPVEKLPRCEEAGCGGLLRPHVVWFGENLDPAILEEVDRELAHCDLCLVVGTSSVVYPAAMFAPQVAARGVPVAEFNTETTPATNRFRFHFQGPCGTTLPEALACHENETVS
dFosB activator: enhances mouse delta FosB homodimer DNA binding | P13346 | purified delta FosB, TAMRA-CDK5 oligo fluorescence polarization; percent of positive-control signal above neutral wells | activation, % at 25 µM | 340,000 tested, 0.99% active;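 active = mean activation above about 17%, with every replicate also reaching it, limit read from the data, passing the limit was not always enough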
Each line names hits and unclear results; the compound was inactive in the other large screens.

c1ccc(-n2cc(CN3CCCC3)c(-c3ccc4c(c3)OCO4)n2)cc1	FGF22 binding 43
C[C@@H]1CN([C@@H](C)CO)C(=O)c2cc(NC(=O)c3ccncc3)ccc2O[C@@H](C)CCCCO[C@H]1CN(C)C(=O)Nc1ccc(F)cc1	none (no result: CDK5 p35 inh, PvdQ acylase, dFosB activator)
Cc1ccc(NS(=O)(=O)c2c(F)cc(F)c(Cl)c2F)cc1S(=O)(=O)N1CCOCC1	FGF22 binding 44 (no result: PglD DTNB, SIRT5 block)
CNC[C@@H]1OCCCC[C@@H](C)Oc2ccc(NS(=O)(=O)c3ccccc3)cc2C(=O)N([C@H](C)CO)C[C@@H]1C	none (no result: CDK5 p35 inh, PvdQ acylase, dFosB activator)
O=C(CCCCCCC(=O)c1ccccc1)c1ccccc1	FGF22 binding 43 (no result: PglD DTNB)
CC#CC[N+](C)(C)CCCCCCCC	SIRT5 block 25
COCC#Cc1ccc([C@H]2[C@@H](CO)N3C(=O)CN(C(=O)CN4CCOCC4)C[C@H]23)cc1	none (no result: CDK5 p35 inh, PglD DTNB, PvdQ acylase, FGF22 binding, dFosB activator)
O=C(N[C@@H]1CC[C@H](CCNS(=O)(=O)c2ccc(F)cc2)O[C@@H]1CO)C1CC1	none (no result: CDK5 p35 inh, PvdQ acylase, dFosB activator)
COc1ccc(N(CC(=O)Nc2ccc(F)cc2)S(=O)(=O)c2ccccc2[N+](=O)[O-])c(OC)c1	FGF22 binding 43.4 (no result: PglD DTNB)
O=S(=O)(Nc1cccc(Cl)c1)c1cccc(-n2cnnn2)c1	FGF22 binding 44 (no result: SIRT5 block)
C[C@H](CO)N1C[C@H](C)[C@@H](CN(C)S(C)(=O)=O)Oc2ccc(NC(=O)Cc3ccccc3)cc2CC1=O	none (no result: CDK5 p35 inh, PvdQ acylase, dFosB activator)
O=C(NCc1ccccc1)C1CC(=O)N(C2CCCCC2)C1 (configuration not stated)	none
C[C@@H]1CN([C@H](C)CO)C(=O)c2cc(NC(=O)C3CC3)ccc2O[C@H]1CN(C)S(=O)(=O)c1ccc(Cl)cc1	none (no result: CDK5 p35 inh, PvdQ acylase, dFosB activator)
CN1c2ccc(C3=CCCCC3)cc2[C@@H]2[C@@H](CCN2C(=O)C2CCCCC2)[C@H]1CO	none (no result: CDK5 p35 inh, PglD DTNB, PvdQ acylase, FGF22 binding, dFosB activator)
CN(C)Cc1cn(CC[C@H]2CC[C@@H](NC(=O)Nc3ccc4c(c3)OCO4)[C@@H](CO)O2)nn1	none (no result: CDK5 p35 inh, PvdQ acylase, dFosB activator)
CCN(CC)S(=O)(=O)c1ccc(C)c(NC(=O)/C=C/c2cccs2)c1	none
COCC#Cc1cnc2c(c1)C(=O)N([C@@H](C)CO)C[C@@H](C)[C@H](CN(C)C(=O)c1cccnc1)O2	SIRT5 block 16.2 (no result: CDK5 p35 inh, PvdQ acylase, dFosB activator)
Cc1nc(-c2ccccc2)sc1C(=O)O	none (no result: PglD DTNB)
CCCCC(=O)Nc1ccc2c(c1)nc(CCNC(=O)c1ccco1)n2C	SIRT5 block 23 (no result: CDK5 p35 inh, PglD DTNB)
CCOc1ccc(-c2cn3ccccc3n2)cc1	PvdQ acylase 49.9 (no result: PglD DTNB)
CC1CCCC(NC(=O)COC(=O)[C@@H](NC(=O)c2ccc(F)cc2)C(C)C)C1C (some centres not stated)	none (no result: SIRT5 block)
COc1ccc(/C=C2\Sc3ccc(C(=O)NCCN4CCCCCC4)cc3N(C)C2=O)cc1	dFosB activator 27
O=C(Nc1nc(-c2ccc(Cl)s2)cs1)c1ccco1	none (no result: PglD DTNB)
O=C(NCCc1ccc(Cl)cc1)c1ccc(Br)s1	none
COc1ccc(N=Cc2ccccc2O)cc1	none (no result: FGF22 binding, SIRT5 block)
Cc1noc(C)c1S(=O)(=O)N(C)C[C@H]1OCCCC[C@@H](C)Oc2ccc(NC(=O)NC3CCCCC3)cc2C(=O)N([C@@H](C)CO)C[C@@H]1C	none (no result: CDK5 p35 inh, PvdQ acylase, dFosB activator)
COc1cc(C2C(C#N)=C(N)Oc3c2ccc2ccccc32)ccc1OCC(=O)Nc1ccc(C)cc1 (configuration not stated)	SIRT5 block 20.0
CCc1ccc(NC(=O)CCCOc2cc(=O)n(C)c3ccccc23)cc1	none (no result: CDK5 p35 inh, PvdQ acylase, dFosB activator)
CCOC(=O)[C@@H]1[C@H]2COc3ccccc3[C@@H]2N2C(=O)N(c3ccc(F)cc3)C(=O)[C@@]12C	FGF22 binding 45
COc1nc(N/N=C/c2ccc(-c3ccccc3[N+](=O)[O-])o2)nc(N2CCOCC2)n1	none
Cc1ccccc1S(=O)(=O)N1CCCCN2[C@H](CO)[C@@H](c3ccc(-c4ccccc4)cc3)[C@@H]2C1	SIRT5 block 18.7 (no result: CDK5 p35 inh, PvdQ acylase, dFosB activator)
CN(Cc1ccccc1)C(=O)c1nc2ccccn2c1CN1CCC(N2CCOCC2)CC1	SIRT5 block 15
CCOC(=O)c1c(C)nc2sc(C(=O)Nc3ccc(OC)cc3)c(N)c2c1-c1ccc(OC)cc1	none (no result: PglD DTNB, FGF22 binding, SIRT5 block)
O=C(Cc1c(F)cccc1Cl)NCc1cccnc1	none
COC(=O)c1ccc2nc(-c3ccc(C)cc3)c(Cc3ccccc3)n2c1	SIRT5 block 24 (no result: CDK5 p35 inh, PglD DTNB, PvdQ acylase, dFosB activator)
Cc1ccc(S(=O)(=O)Nc2cccc3c2O[C@@H](CN(C)C(=O)Nc2c(C)noc2C)[C@H](C)CN([C@@H](C)CO)C3=O)cc1	none (no result: CDK5 p35 inh, PvdQ acylase, dFosB activator)
C=CC[C@@H](CC(=O)N[C@H](CO)Cc1ccccc1)C(=O)N[C@@H](COC(=O)[C@@H](CC=C)CC(=O)OC(C)(C)C)Cc1ccccc1	SIRT5 block 18
COc1ccc(C2c3[nH]c4ccccc4c3CCN2C(=O)c2cc3ncccn3n2)c(F)c1 (configuration not stated)	FGF22 binding 43
COc1cccc(/C=C2\SC(=S)N(CC(=O)N(C)C3CCS(=O)(=O)C3)C2=O)c1 (configuration not stated)	none
CCCNC(=O)C[C@H]1C[C@H]2c3cc(NC(=O)C4CCC4)ccc3O[C@H]2[C@@H](CO)O1	none (no result: CDK5 p35 inh, PvdQ acylase, FGF22 binding, dFosB activator)
COCCN(C(=S)Nc1ccccc1C)C(C)c1ccco1 (configuration not stated)	FGF22 binding 43.2
Cc1ccc2nc(C(=O)N3CCc4c([nH]c5ccccc45)C3c3ccccn3)cn2c1 (configuration not stated)	FGF22 binding 43
COc1ccc(C2(O)CN(c3ccc(C)cc3)C3=[N+]2CCCC3)cc1 (configuration not stated)	FGF22 binding 43 (no result: PglD DTNB)
Cc1ccsc1/C=N/Nc1ncnc2nc[nH]c12	none (no result: PglD DTNB)
C[C@@H]1CN([C@@H](C)CO)C(=O)c2cc(NC(=O)Nc3ccccc3)ccc2O[C@@H]1CN(C)Cc1ccc(Oc2ccccc2)cc1	SIRT5 block 17 (no result: CDK5 p35 inh, PvdQ acylase, dFosB activator)
Cc1cc(CNC(=O)c2cc(COc3c(F)cccc3F)on2)nn1C	FGF22 binding 44 (no result: PglD DTNB)
Cc1ccc2nc(COc3ccc(Cl)cc3)cc(=O)n2c1	FGF22 binding 43 (no result: PglD DTNB)
CN(Cc1ccccc1)S(=O)(=O)c1nnc(NC(=O)c2ccc(F)cc2)s1	none
NS(=O)(=O)c1ccc(CCNC(=O)CCS(=O)(=O)c2ccc(Br)cc2)cc1	SIRT5 block 15.7
CCCn1nc(C(=O)N2CCN(c3ccccn3)CC2)c2ccccc2c1=O	FGF22 binding 44 (no result: SIRT5 block)
